The whole screen tested about 96,000 compounds, of which about 19,000 (20%) were called active. A selection follows. Values without a mark were called inactive.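 Rule for the calls: active = blocking of liver enzyme CYP2C9 beyond about 50% at 5 µM (limit read from the data); inactive = the rest.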
Target: Cytochrome P450 2C9 (Homo sapiens) (UniProt P11712)
Assay: blockers of cytochrome P450 2C9 activity – biochemical, luminescence, ADME assay, primary screen (AID 777)
Settings: CYP2C9 Supersomes, luciferin-H conversion, at 5 µM, hits give high values

Cytochrome P450 2C9 (Homo sapiens), sequence (P11712 whole entry, looked up): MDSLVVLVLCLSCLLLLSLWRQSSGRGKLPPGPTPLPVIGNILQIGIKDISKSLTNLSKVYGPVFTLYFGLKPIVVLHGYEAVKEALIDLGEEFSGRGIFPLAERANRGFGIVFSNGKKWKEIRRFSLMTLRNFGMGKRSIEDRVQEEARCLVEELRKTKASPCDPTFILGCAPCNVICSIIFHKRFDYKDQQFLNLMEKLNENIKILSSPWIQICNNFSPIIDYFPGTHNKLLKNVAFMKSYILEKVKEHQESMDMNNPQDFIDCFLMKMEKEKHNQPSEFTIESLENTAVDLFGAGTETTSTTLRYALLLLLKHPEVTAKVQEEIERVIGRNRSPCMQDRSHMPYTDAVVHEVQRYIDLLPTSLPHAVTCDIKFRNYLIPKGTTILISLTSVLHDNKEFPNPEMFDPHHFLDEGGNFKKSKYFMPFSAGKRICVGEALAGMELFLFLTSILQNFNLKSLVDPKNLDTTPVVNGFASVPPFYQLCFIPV

| Compound | inhibition |
| --- | --- |
| COc1ccc(NC(=O)c2c(SC)nsc2SC)cc1 | 12.2% |
| COc1ccccc1NC(=O)c1ccc2nc(N3C(=O)CCC3=O)sc2c1 | -32% |
| COc1cccc(C(=O)c2cc3ccc(O)cc3oc2=O)c1 | 92.8% (active) |
| CCn1c(Cc2cccs2)nnc1SCC(=O)c1ccc(C)cc1 | 78.7% (active) |
| COC(=O)c1ccc(C2C(Oc3ccccc3C)C(=O)N2CCc2ccc(OC)c(OC)c2)cc1 (stereo not drawn) | 54.9% (active) |
| C=CCNC(=O)c1cc(-c2ccccc2O)on1 | -48.2% |
| CN(C)c1ccc(NC(=S)N(CCc2ccccc2)C2CC(=O)N(c3c(Cl)cccc3Cl)C2=O)cc1 (stereo not drawn) | 17% |
| Cc1ccc(-c2csc3nnc(SCC(=O)NCc4ccco4)n23)cc1 | 40.9% |
| O=C(CSc1nnc(-c2ccccn2)n1-c1ccccc1)Nc1ccc2c(c1)OCO2 | 2.8% |
| Cn1c(SCC(=O)NC2CCCCC2)nnc1-c1cc2ccccc2o1 | 9.1% |
| COC(=O)CN(C(=S)Nc1ccc(Cl)cc1)C1CC(=O)N(c2ccc(OC)cc2)C1=O (stereo not drawn) | 43.6% |
| O=C(CSCc1ccc(Br)cc1)Nc1ccc(S(=O)(=O)N2CCCCCC2)cc1 | 56.5% (active) |
| COc1ccc(C2C(C(C)=O)=C(O)C(=O)N2c2nccs2)cc1 (stereo not drawn) | 5% |
| CSc1ccccc1NC(=O)c1cc(C2CC2)on1 | -144% |
| Cc1onc(-c2ccccc2Cl)c1C(=O)OCC(=O)c1ccccc1 | 65.8% (active) |
| Cc1cccc(C(=O)Nc2ccc(C(=O)/C=C/c3cccs3)cc2)c1 | 26.4% |
| CCN(CC)S(=O)(=O)c1ccc(NC(=O)CN(c2cccc(F)c2)S(C)(=O)=O)cc1 | 97.6% (active) |
| CCOc1ccc(NC(=O)N2CCN(CC)CC2)cc1 | -0.2% |
| CCNC(=O)NC(=O)C(C)OC(=O)c1cc(S(=O)(=O)N2CCCCCC2)ccc1OC (stereo not drawn) | 98.5% (active) |
| CCCC(C)C(=O)Nc1ccc(NC(C)=O)cc1 (stereo not drawn) | 9.5% |
| COc1ccc(O)c(C=Nc2cc(C)on2)c1 | -5.4% |
| c1ccc(CCC2=NCCn3cccc32)cc1 | 4.5% |
| Cc1ccc2[nH]c3c(=O)n(Cc4ccccn4)cnc3c2c1 | 2.1% |
| O=C1CSC(=O)N1CCOCCN1C(=O)CSC1=O | 7.2% |
| Cc1cc(C)cc(N(C(C)C(=O)Nc2c(C)n(C)n(-c3ccccc3)c2=O)S(C)(=O)=O)c1 (stereo not drawn) | 16.6% |

| Compound | inhibition |
| --- | --- |
| CC(C)CNS(=O)(=O)c1ccc(OCC(=O)Nc2ccc3c(c2)OCO3)c(Cl)c1 | 12.9% |
| O=S(=O)(/N=C(/Nc1ccccn1)c1ccccc1)c1ccc(Cl)cc1 | 29% |
| CCOC1CS(=O)(=O)CC1OCC (stereo not drawn) | -5.4% |
| O=C(/C=C/c1ccco1)Nc1ccc(Oc2ccccc2)cc1 | 11.5% |
| COC(=O)c1c(NC(=O)c2cccs2)sc2c1CCCC2 | 58.4% (active) |
| N#CC1=C(N)OC2=C(C(=O)CCC2)C1C1CC=CCC1 (stereo not drawn) | 37.1% |
| O=C(COc1ncnc2c(Cl)cc(Cl)cc12)N1CCN(S(=O)(=O)c2ccccc2)CC1 | -7.6% |
| COc1cccc(C(CC(=O)NCCN2CCOCC2)NS(=O)(=O)c2ccc(C)cc2)c1OC (stereo not drawn) | -7.3% |
| Cc1ccc(-n2c(SCC(=O)Nc3ccc4c(c3)OCO4)nnc2-c2ccoc2C)cc1 | -13.4% |
| CC1C(c2ccccc2)=[N+]([O-])C2(CCCC2)N1O (stereo not drawn) | 37.7% |
| Cc1ccc(S(=O)(=O)N(C)CC(=O)N2CCc3ccccc32)cc1 | -132% |
| O=C(/C=C/c1cccs1)c1cc(Cl)ccc1OC(=O)N1CCOCC1 | 28.1% |
| NC(=O)C1(N2CCCCC2)CCN(C(=O)c2ccc(C#Cc3ccccc3)o2)CC1 | 71.6% (active) |
| COc1cc(-c2nn3c(-c4cccc(C)c4)nnc3s2)cc(OC)c1OC | 74.1% (active) |
| O=C(CCN1C(=O)c2ccncc2C1=O)Nc1ccc2c(c1)OCCO2 | -3.9% |
| C#CCN1C(=O)C(O)(CC(=O)c2cc(OC)ccc2OC)c2ccccc21 (stereo not drawn) | 30.3% |
| O=C(CSc1nc2c(cnn2-c2ccc(F)cc2)c(=O)[nH]1)N1CCCCCC1 | 1.3% |
| O=C(NC1CCCCC1)c1ccc2c(=O)n(CC3CCCO3)c(=O)[nH]c2c1 (stereo not drawn) | -2.1% |
| CCc1ccccc1NC(=O)CSc1nnc([C@@H](NC(=O)OC(C)(C)C)C(C)CC)o1 (stereo partly drawn) | 66.7% (active) |
| CCCCCCC(=O)Nc1nc(C)c(-c2csc(Nc3cc(Cl)ccc3OC)n2)s1 | 14.8% |
| Cn1nc(-c2ccc(Cl)cc2)c2cc(C(=O)NCc3ccco3)sc21 | 43.4% |
| CC(=O)Nc1ccc(NC(=O)CSCc2cnn(-c3ccccc3)c2-n2cccc2)cc1 | 86.6% (active) |
| CCOc1ccc(CNC(=O)C2CC(=O)N(C3CCCC3)C2)cc1OC (stereo not drawn) | 7.1% |
| COc1cc(CNCc2cccs2)cc(Br)c1OC | 8.7% |
| CC1OC2C(OC1C)N(S(C)(=O)=O)CCN2S(C)(=O)=O (stereo not drawn) | -6.8% |

| Compound | inhibition |
| --- | --- |
| Cc1ccc(S(=O)(=O)N2CCN(S(=O)(=O)N3CCOCC3)CC2)cc1 | -55.7% |
| CCOc1ccc(NC(=O)Nc2ccc(N(C)C(C)=O)cc2)cc1 | -6.3% |
| O=C(/C=C/c1ccc(Cl)cc1Cl)c1cccnc1 | 14.7% |
| Cc1ccc(C(=O)CSc2nnc(Cn3nnc4ccccc43)n2C)cc1 | 20.6% |
| O=C(NCc1ccc(Cl)cc1)c1cc2c(nc3sccn32)s1 | 17.9% |
| Cn1c(SCc2c(F)cccc2Cl)nnc1-c1cnccn1 | -6% |
| CC(C)c1ccc(NC(=O)CCN2C(=O)c3ccc([N+](=O)[O-])cc3C2=O)cc1 | 14.3% |
| CCCC(=O)C1=C(N(C)c2ccccc2)CC(C)(C)C(C(=O)OC)C1=O (stereo not drawn) | 13.7% |
| O=C(COc1ccc(Br)cc1F)NC1CCN(Cc2ccccc2)CC1 | 28.8% |
| CCOc1cc2[nH]c(=O)n(CCC(=O)NCc3ccc(OC)cc3)c(=O)c2cc1OCC | -2.1% |
| O=C(c1cccs1)N1CCN(Cc2ccc3c(c2)OCO3)CC1 | 22.3% |
| c1ccc(CCn2nnnc2CN2CCN(C3CCCC3)CC2)cc1 | -1.3% |
| O=C(c1ccc2c(c1)OCCO2)C1CCN(S(=O)(=O)c2cccc(F)c2)CC1 | -18.3% |
| CCOC(=O)c1cc2ccccc2nc1C | -27.3% |
| CCOC(=O)CCCNC(=O)CN1C(=O)NC(CCc2ccccc2)C1=O (stereo not drawn) | -3.9% |
| CN(C)c1ccc(CNC23CN4CN(CN(C4)C2)C3)cc1 | -4.7% |
| Cc1ccc(Nc2nc(-c3sc(NC(=O)c4ccccc4)nc3C)cs2)cc1 | 3.8% |
| CCOc1ccc(NC(=O)N(CC(C)C)CC(C)C)cc1 | 6.8% |
| CN(C)c1ccnc(Oc2ccc(F)cc2)c1C#N | 40.8% |
| Cc1nc2ccc(S(=O)(=O)NCC(=O)NCCN3CCCCC3C)cc2s1 (stereo not drawn) | 8.5% |
| O=C(CSc1nnc(-c2ccc(NS(=O)(=O)c3ccccc3)cc2)o1)NCC1CCCO1 (stereo not drawn) | 92.2% (active) |
| COc1cc(/C=C2\SC(=S)N(Nc3ncc(C(F)(F)F)cc3Cl)C2=O)cc(OC)c1OC | 4.4% |
| O=C(NCc1cccnc1)c1ccc(CS(=O)(=O)c2ccc(Br)cc2)o1 | 95.6% (active) |
| O=c1c2ccccc2nc2n1C1(CCCCC1)Cc1ccccc1-2 | 87.7% (active) |
| O=C(c1ccco1)N1CCN(C(=O)C2CCCN(S(=O)(=O)c3cccc4nsnc34)C2)CC1 (stereo not drawn) | 12.6% |

| Compound | inhibition |
| --- | --- |
| O=C(CC1NCCNC1=O)Nc1ccc(Oc2ccccc2)cc1 (stereo not drawn) | 1.6% |
| Cc1ccc(NC(=S)N/N=C2/CCCc3c(C)cc(C)cc32)cc1 | 59.7% (active) |
| O=C(CSc1nc(C2CC2)nc2ccccc12)Nc1ccc2c(c1)OCCO2 | 40.1% |
| CCn1c(SCc2ccc(C)cc2)nnc1-c1nn(-c2ccccc2)ccc1=O | 5% |
| O=C(N/N=C/c1ccc(O)c(O)c1)C1c2ccccc2Oc2ccccc21 | 55.2% (active) |
| CCCCn1c(=S)[nH]c2cc(S(=O)(=O)N3CCCCC3)ccc21 | 64.3% (active) |
| CCCS(=O)(=O)N1CCCC(C(=O)N2CCN(c3ccccc3)CC2)C1 (stereo not drawn) | -1.6% |
| Cc1ccc2nc(/C(C#N)=C\c3ccc(OC(=O)c4cccs4)cc3)[nH]c2c1 | 81.3% (active) |
| Cc1cc(Cl)c(S(=O)(=O)Nc2ccc3c(c2)OCCO3)cc1OCC(N)=O | 19.9% |
| O=C1NC(c2cc3c(cc2Cl)OCO3)Oc2ccccc21 (stereo not drawn) | 26.5% |
| COc1cccc(-c2nc3cc(C)ccc3o2)c1 | 53.3% (active) |
| O=C(c1cc(-c2cccc(O)c2)on1)N1CCc2ccccc2C1 | 55.8% (active) |
| COCCNC(=O)C(c1ccc(C)o1)N(Cc1ccccc1)C(=O)Cn1nnc2ccccc21 (stereo not drawn) | 16.2% |
| Cc1cccc(OCc2nnc(SCn3nnc4ccccc4c3=O)o2)c1 | 35.9% |
| Cc1nc2c(-c3ccc(F)cc3)c(C)nn2c(C)c1CCC(=O)N1CCN(c2ccccn2)CC1 | 13.1% |
| OC(COc1ccccc1)Cn1cc(Br)cn1 (stereo not drawn) | 18.3% |
| CCN(CC)c1ccc(C(=O)OCC(=O)c2ccco2)cc1 | -26.4% |
| CCc1nc(C)ccc1OCC(=O)N(CC)CC | -6.3% |
| CCOc1ccc2nc(NCCNS(=O)(=O)c3ccccc3)c(C#N)cc2c1 | 22.2% |
| CC(C)(C)c1csc(NC2=NS(=O)(=O)c3ccccc32)n1 | 17.4% |
| Cc1ccc(CNC(=O)COc2ccc(S(=O)(=O)NC(C)C)cc2)cc1 | 52.7% (active) |
| CCS(=O)(=O)Nc1cc(C(=O)OC)ccc1C(=O)OC | 37.5% |
| CCCn1c(=O)c(-c2ccccc2)c(O)c2ccccc21 | 1.5% |

— PubChem BioAssay AID777 (Sanford-Burnham Center for Chemical Genomics, 2007)
